Most compounds without a hit are left out; they make up all but 19% or so of the library.
ASM inhibitor: human S-ASM enzyme inhibition. P17405. placental ASM, HMU-PC fluorogenic substrate, 60 min. Potency, µM (highest dose often 57.5 µM), for the others: at the top dose activity change, negative = inhibition, most hits filed as inhibitors. actives 0.006% (n = 340,000). AID 504937; note: potency is the fitted concentration of half-maximal effect
Target sequence (P17405 47-631 limits assumed): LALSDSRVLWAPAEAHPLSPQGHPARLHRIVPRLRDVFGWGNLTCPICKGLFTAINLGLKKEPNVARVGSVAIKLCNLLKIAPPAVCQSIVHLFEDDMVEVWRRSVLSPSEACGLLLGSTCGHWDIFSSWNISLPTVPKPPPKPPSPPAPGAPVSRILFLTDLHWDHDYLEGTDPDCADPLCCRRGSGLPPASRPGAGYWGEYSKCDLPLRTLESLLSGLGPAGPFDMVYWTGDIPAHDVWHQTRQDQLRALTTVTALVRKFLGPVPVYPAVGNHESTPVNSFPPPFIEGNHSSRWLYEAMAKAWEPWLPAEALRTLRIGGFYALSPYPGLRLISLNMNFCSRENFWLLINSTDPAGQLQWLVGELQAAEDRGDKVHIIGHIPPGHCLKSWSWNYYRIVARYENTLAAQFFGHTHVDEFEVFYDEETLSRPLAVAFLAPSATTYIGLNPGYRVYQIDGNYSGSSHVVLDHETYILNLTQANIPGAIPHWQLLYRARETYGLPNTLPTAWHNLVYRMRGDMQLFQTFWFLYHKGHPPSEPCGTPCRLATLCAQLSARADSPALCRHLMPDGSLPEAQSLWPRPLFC
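Human placenta-derived ASM preincubated with compound 10 min at room temperature, then reacted with 9 uM (final) fluorogenic HMU-PC substrate for 60 min at 37 C. Stop solution raises pH to 10; fluorescence read at Ex 386/Em 447 nm.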
TDP1 cell CPT: DT40-hTDP1 cell growth loss with CPT; chicken DT40 Tdp1-/-;hTDP1 cells + 20 nM CPT, ATP luminescence, 48 h; Potency, µM (top dose mostly 46.2 µM), for the others: top-dose activity change, negative = growth inhibition, hits mostly inhibitors; actives 12% (n = 420,000); AID 686979; note: potency is the fitted concentration of half-maximal effect; % is set by controls: 0 for no effect and ±100 for the full control effect; nearly all actives have a fitted effect of over 55% in size
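Chicken DT40 Tdp1-/- cells complemented with human TDP1, 400 cells/well, exposed to compounds plus 20 nM camptothecin for at least 48 h at 37 C; viability read as ATP content by CellTiter-Glo luminescence.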
IL1B secr inh: inflammasome signaling inhibition, IL-1 beta readout; THP-1 LPS/ATP IL-1B secretion, AlphaLISA, 16 h; hits give low values; activity change, % at 57.5 µM; actives 4.7% (n = 360,000); in the data active = activity change below about -50%; inconclusive = mostly about -30% to -49%; note: % is set by controls: 0 for no effect and ±100 for the full control effect
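THP-1 cells pretreated 1 hr with compounds (up to 57.5 uM final), then stimulated with LPS (250 ng/mL final) plus ATP (1.25 mM final); secreted IL-1B measured by AlphaLISA after 16 hr, decreased signal indicating inhibition.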
HepG2 tox: counter-screen for TGF-b inhibitors: cytotoxicity in HepG2 cells; AID 588856; Potency, µM (top dose mostly 46.1 µM), inactives show at the top dose activity change, negative = cytotoxicity, hits mostly cytotoxic; actives 0.76% (n = 410,000); HepG2 CAGA-GFP viability, ATP luminescence, 18 h; note: potency is the fitted concentration of half-maximal effect
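HepG2 CAGA-GFP cells (1000/well, DMEM with 1% FBS) received compound, then TGF-beta at 500 pg/mL final, and were incubated 18 hours at 37 degrees C. Viability was read by CellTiter-Glo luminescence. Media-only wells were set as complete cell-killing and DMSO as no toxicity.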
DT40 TDP1 no CPT: qHTS for Inhibitors of human tyrosyl-DNA phosphodiesterase 1 (TDP1): qHTS in cells in absence of CPT; DT40 Tdp1-/- hTDP1 cells, no CPT, ATP luminescence, 48 h; Potency, µM (top dose mostly 46.2 µM), for the others: at the top dose activity change, negative = growth inhibition, usual class: inhibitors; actives 15% (n = 420,000); note: potency is the fitted concentration of half-maximal effect; % is set by controls: 0 for no effect and ±100 for the full control effect; nearly all actives have a fitted effect of over 55% in size
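Growth of hTDP1-complemented DT40 Tdp1-knockout cells is measured by ATP luminescence after at least 48 hr compound exposure at 37 °C, with DMSO substituting for the 20 nM CPT used in the parallel screen.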
TGFb inhibitor: inhibitors of TGF-b signaling. HepG2 CAGA-GFP TGF-b/SMAD3 reporter, GFP fluorescence, 18 h; TGF-beta stimulated, 500 pg/mL final. Potency, µM (titrated, usually from 46.1 µM), for inactives: at the highest dose activity, negative = inhibition, usual class: inhibitors. actives 1.2% (n = 410,000). AID 588855; note: potency is the fitted concentration of half-maximal effect; % is set by controls: 0 for no effect and ±100 for the full control effect; nearly all actives have a fitted effect of over 65% in size
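Inhibition of TGF-beta-driven CAGA-GFP reporter expression in HEPG2 cells is measured by cellular GFP fluorescence after 18 h stimulation with 500 pg/mL recombinant TGF-beta in 1% FBS medium at 37 degrees C.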
Starred values were filed as active, the others as inactive; ? = inconclusive; / = no result given. Unless noted, calls come from the whole dose curve; as a rule, active = well fitted curve in the direction sought with a large enough effect; inconclusive = small, poorly fitted or top-dose-only effect, or another doubt; inactive = no such curve, though single readings can be large; an effect the other way counts as inactive or inconclusive.

SMILES	ASM inhibitor	TDP1 cell CPT	IL1B secr inh	HepG2 tox	DT40 TDP1 no CPT	TGFb inhibitor
O=C(COc1cccc(Br)c1)N/N=C1\CCSC1	1%	?	22	-24%	-12%	-5%
CC(C)C(=O)Nc1nc(-c2ccc3c(c2)CCN3C(=O)C2CC2)cs1	-3%	12µM*	-12	-3%	13µM*	3%
CCC(C)/C=C/C1=CC2=C(Cl)C(=O)C3(C)OC(=O)C(C(=O)C(C)C(C)O)C3C2=CO1 (stereo not given)	9%	12µM*	-1	-27%	18µM*	1%
COc1ccc(OC)c(NC(=O)Cn2cnc3sc(C)c(S(=O)(=O)N4CCN(c5ccccc5OC)CC4)c3c2=O)c1	/	21µM*	/	-17%	?	-4%
CCOC(=O)c1cccc(NC(=O)CSc2nc3cccnc3n2C)c1	-3%	21µM*	-53*	-19%	16µM*	-4%
CCCCCCNc1ccc(/C=C/c2ccnc3ccccc23)cc1	/	16µM*	/	-29%	13µM*	?
COC(=O)c1cc(Cl)c(N)cc1OC	1%	6%	12	12%	-2%	5%
Oc1ccc(O)cc1	/	21µM*	/	/	?	/
Clc1ccc(OCCN2CCCCC2)cc1Cl	-2%	-21%	35	-1%	?	-1%
CCc1ccccc1NC(=O)N1CCc2cc(OC)c(OC)cc2C1CC(=O)OC (stereo not given)	/	?	/	10%	18µM*	8%
COC(=O)c1cc(S(=O)(=O)N2CCN(Cc3ccccc3)CC2)c[nH]1	0%	?	-16	-5%	-27%	-18%
O=C1NC[C@H](CCCCN2C[C@H](Cc3ccc(O)cc3)N(CCc3ccc(O)cc3)C(=O)C2=O)N(CCc2ccc(O)cc2)C1=O	/	7%	36	/	1%	/
Cc1nc2c(OCc3ccc(Cl)cc3)cccn2c1N(C)C(=O)CCC1CCCC1	/	15µM*	12	-8%	23µM*	?
Cc1ccc(S(=O)(=O)CCSc2n[nH]c(=O)n2-c2ccc3c(c2)OCCO3)cc1	4%	?	?	2%	21µM*	-2%
CC1=CC(C)(C)N(C(=O)CSc2nnc(N)s2)c2ccccc21	4%	-21%	-11	0%	-38%	-9%
CC1(C(=O)Nc2cccc(C(F)(F)F)c2)Cc2c(-c3cccc(C(N)=O)c3)ccnc2O1 (stereo not given)	/	-100%	24	-22%	6.5µM*	2%
CC(C)(C)OC(=O)N(CCc1ccccc1)Cc1ccccc1OCc1ccc(NC(=O)C2CCC2)cc1	-2%	?	-10	-22%	?	-26%
O=c1c2cnn(-c3ccccc3)c2nc(-c2cccs2)n1-c1ccc(Cl)cc1	-6%	0.46µM*	26	-25%	0.58µM*	4%
CC(Oc1ccc(F)cc1)C(=O)Nc1cc(S(=O)(=O)N2CCOCC2)ccc1N1CCCC1 (stereo not given)	0%	-28%	0	3%	6%	-8%
COC(=O)C(NC(=O)CCc1c(C)nc2c(-c3ccccc3)c(C)nn2c1C)C(C)C (stereo not given)	/	?	/	-14%	26µM*	?
O=C(Nc1ccc(F)cc1)Nc1nnc(SCC(=O)N2CCCCC2)s1	/	?	/	4%	3.3µM*	3%
O=C(Nc1ccccc1Cl)C1Cc2ccccc2O/C1=N\O (stereo not given)	5%	3%	-5	-4%	-22%	-25%
COc1ccc(NC(=O)CS(=O)c2cccc(Cl)c2)cc1 (stereo not given)	-2%	-20%	5	2%	17%	7%
COc1ccc(OC)c(CNC(=O)c2ccccc2NC(=O)c2nsc3ccccc23)c1	/	?	/	-12%	?	-19%
Cc1cccc2cc(CN(Cc3cccs3)S(=O)(=O)c3ccc4c(c3)OCCO4)c(=O)[nH]c12	0%	?	-8	-19%	23µM*	-14%
SMILES	ASM inhibitor	TDP1 cell CPT	IL1B secr inh	HepG2 tox	DT40 TDP1 no CPT	TGFb inhibitor
O=C(Nc1cccc(-n2cnnn2)c1)c1ccc(Cl)cc1Cl	-1%	?	?	1%	?	1%
COc1cc(C2Nc3ccc4ncccc4c3C3=C2C(=O)CC(C)(C)C3)cc(OC)c1O (stereo not given)	16%	?	17	-12%	?	-40%
O=C(CCCN1CCC(O)(c2cccc(C(F)(F)F)c2)CC1)c1ccc(F)cc1	0%	?	-54*	-36%	?	16%
O=C(CN1C(=O)C2(SCC(=O)N2c2cccc(F)c2)c2ccccc21)NCc1ccccc1Cl (stereo not given)	/	?	/	-37%	21µM*	-26%
Cc1ccc2ccccc2c1C(O)c1ncc(-c2cccc(C(F)(F)F)c2)[nH]1 (stereo not given)	/	-25%	32	-24%	?	?
Cc1ccc(Nc2nc(-c3sc(N)nc3C)cs2)cc1	-17%	-76%	-20	-11%	?	?
O=C(COC(=O)c1cc2c(s1)CCC2)Nc1ccc(F)cc1	132%	?	0	3%	15µM*	-1%
Cc1ccc(NCc2nc3ccccc3n2CCOc2ccccc2C)cc1	/	?	/	-60%	?	?
CCCCN(C(=O)CCC(=O)Nc1cc(C)on1)C(C(=O)NC1CCCC1)c1ccccc1OCC (stereo not given)	-2%	?	?	3%	?	-18%
Cc1ccc(Cc2c(C3CCCCC3)nc3ccc(Cl)cn23)cc1	/	?	24	-24%	?	?
O=C(O)c1ccccc1C(c1ccc(O)cc1)c1ccc(O)cc1	-4%	-9%	3	6%	-1%	4%
CN1OC[C@@H]2CN(Cc3ccccc3)[C@H](c3cccc(Oc4ccccc4)c3)C[C@@H]21	-2%	26µM*	-9	-25%	23µM*	?
COC(=O)c1c(C)[nH]c(C(=O)CN(C)CC(=O)Nc2cccc(F)c2)c1C	0%	-24%	-15	-7%	15µM*	-18%

Screening data deposited in PubChem by National Center for Advancing Translational Sciences (NCATS).
